Compounds with a hit are over-represented: about 3% of the library has one in this group of screens.
S16 viability – S16 Schwann cell cytotoxicity. S16 Pmp22-F2sN Schwann cells viability, CellTiter-Glo, 24 h. Potency, µM (series often up to 57.5 µM), for inactives: at the top dose activity change, negative = cytotoxicity, usual class: cytotoxic. 43,000 compounds, 0.48% hits. AID 1508642; also: potency is read from the fitted curve at half-maximal effect; % is scaled to controls: 0 for no effect and ±100 for the full control effect; nearly all actives have a fitted effect of over 65% in size
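Viability was measured by CellTiter-Glo luminescence (15 min, room temperature). This followed 24 h at 37 °C of compound exposure (23 nL pin transfer) in S16 Pmp22-F2sN Schwann cells, 500-1,000 per well.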
PMP22 txn prim – modulates PMP22 transcription in S16 Schwann cells; 43,000 compounds, 2% hits; Potency, µM (top dose mostly 57.5 µM), inactives show at the top dose activity change, negative = inhibition, hits mostly inhibitors; S16 Pmp22-F2sN Schwann cells (luciferase reporters placed in the Pmp22 gene), FLuc/NLuc coincidence luminescence, 24 h; active = clear falling dose curves in both reporters; inconclusive = both reporters move, but less clearly or upward; inactive = either reporter flat; the % is the NLuc reporter signal; also: potency is read from the fitted curve at half-maximal effect; % is scaled to controls: 0 for no effect and ±100 for the full control effect
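S16(c9) Schwann cells with FLuc/NLuc coincidence reporter in the Pmp22 3' UTR; compounds pin-transferred, 24 h at 37C. Dual-luciferase read: FLuc first, then NLuc after Stop&Glo, each 10 min at room temperature.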
p53null 39C tox – p53 null cell cytotoxicity, nonpermissive temperature. 55,000 compounds, 0.97% hits. Potency, µM (doses to about 46.1 µM), for the others: at the highest dose activity, negative = cell killing, actives largely listed as cytotoxic. AID 904. H1299 p53-null (neo) cells, 39C, ATPlite viability, 24 h;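 also: potency is read from the fitted curve at half-maximal effect; 0% = DMSO only and -100% = full killing by 100 µM tamoxifen; nearly all actives have a fitted effect of over 50% in size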
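ATP-luminescence viability readout (ATPlite, 20 min RT) after 24 hr compound treatment at 39C of H1299-neo or H1299-p53A138V cells; titration up to 46 uM; normalized to DMSO and 100 uM tamoxifen; Hill-fit AC50.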
OvCa metastasis – ovarian cancer metastasis inhibition, 3D TME model. SKOV3ip1-GFP adhesion/invasion on 3D omental model, fluorescence. Potency, µM (series often up to 45.8 µM), inactives show at the top dose activity change, negative = inhibition, usual class: inhibitors. 46,000 compounds, 0.1% hits;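 also: potency is read from the fitted curve at half-maximal effect; plate controls were DMSO wells for no effect and tomatine positive control wells for full effect; nearly all actives have a fitted effect of over 65% in size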
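Adhesion/invasion was scored as fixed GFP-labeled SKOV3ip1 cell counts (488/509 nm), normalized to DMSO and tomatine controls. Cancer cells in serum-free medium, with four compound doses (0.36-46 umol/L), sat 2 hr at RT then 16 hr at 37 C on a 48 hr fibroblast/mesothelial/ECM culture.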
pS6 MEF inh – inhibitors of mTORC1 signaling in Tsc2-/- p53-/- MEF cells; Tsc2-/- p53-/- MEF, phospho-rpS6 immunofluorescence/PI, 24 h; Potency, µM (titrated, usually from 38.3 µM), for the others: top-dose activity change, negative = inhibition, most hits filed as inhibitors; 44,000 compounds, 0.78% hits;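 also: potency is read from the fitted curve at half-maximal effect; plate controls were DMSO for no effect and rapamycin for full effect; nearly all actives have a fitted effect of over 50% in size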
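Compounds act on Tsc2-/-, p53-/- fibroblasts carrying an empty vector for 24 h before fixation and dual staining for phospho-S6 and DNA (propidium iodide). Values are percentages of cells above a rapamycin-defined pS6/PI threshold.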
p53null 32C kill – kills p53 null cells at the permissive temperature. AID 903. Potency, µM (top dose mostly 46.1 µM), without a hit: top-dose activity change, negative = cytotoxicity, usual class: cytotoxic. H1299-neo p53 null cells, ATP luminescence, 24 h, 32C. 55,000 compounds, 0.62% hits;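 also: potency is read from the fitted curve at half-maximal effect; 0% = DMSO only and -100% = full killing by 100 µM tamoxifen; nearly all actives have a fitted effect of over 55% in size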
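Cytotoxicity: H1299-neo (no p53), 32C, 24 h treatment. Concentrations up to 46 uM. Readout cellular ATP, luminescence. Normalization to DMSO basal and tamoxifen 100 uM maximal kill.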
NLuc sat counter – counter-screen for PMP22 expression modulators: NanoLuc inhibition, saturating substrate; shares compounds with PMP22 txn prim; Secreted NLuc enzyme (filtered S16 cell medium), Nano-Glo luminescence; Potency, µM (titrated, usually from 57.5 µM), without a hit: at the highest dose activity change, negative = inhibition, most hits filed as inhibitors; 690 compounds, 4% hits; AID 1508638; also: potency is read from the fitted curve at half-maximal effect; % is scaled to controls: 0 for no effect and ±100 for the full control effect
NLuc Km ctr – NanoLuc inhibition at Km substrate, PMP22 artifact check; shares compounds with PMP22 txn prim; secreted NLuc enzyme, coelenterazine luminescence, Km conditions; Potency, µM (highest dose often 57.5 µM), for the others: at the top dose activity change, negative = inhibition, hits mostly inhibitors; 690 compounds, 5% hits; also: potency is read from the fitted curve at half-maximal effect; % is scaled to controls: 0 for no effect and ±100 for the full control effect
FLuc counter – firefly luciferase enzyme inhibition artifact for PMP22 screen; purified P. pyralis FLuc, luminescence, 10 min; shares compounds with PMP22 txn prim; AID 1508640; Potency, µM (titrated, usually from 57.5 µM), for the others: at the highest dose activity, negative = inhibition, most hits filed as inhibitors; 690 tested, under 10 active; also: % of control where 0% means no effect
Target sequence (P08659 whole entry, looked up): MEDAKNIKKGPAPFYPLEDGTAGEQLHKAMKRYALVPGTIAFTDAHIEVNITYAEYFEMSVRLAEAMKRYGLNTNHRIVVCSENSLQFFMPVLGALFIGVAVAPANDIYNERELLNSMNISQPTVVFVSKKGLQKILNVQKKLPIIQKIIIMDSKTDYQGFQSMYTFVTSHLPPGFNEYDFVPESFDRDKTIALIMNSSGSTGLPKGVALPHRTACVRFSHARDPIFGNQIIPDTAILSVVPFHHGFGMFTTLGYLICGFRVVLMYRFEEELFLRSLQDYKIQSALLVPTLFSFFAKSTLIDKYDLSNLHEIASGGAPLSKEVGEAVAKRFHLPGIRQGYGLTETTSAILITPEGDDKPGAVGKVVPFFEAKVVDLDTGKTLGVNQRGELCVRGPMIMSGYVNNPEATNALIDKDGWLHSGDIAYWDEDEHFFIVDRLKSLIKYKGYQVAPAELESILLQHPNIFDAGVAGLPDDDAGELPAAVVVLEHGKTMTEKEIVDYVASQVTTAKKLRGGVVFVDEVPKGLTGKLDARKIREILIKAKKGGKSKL
S16 viab conf – S16 Schwann cell cytotoxicity, confirmatory; AID 1508641; shares compounds with PMP22 txn prim; S16 Schwann cells viability, CellTiter-Glo ATP luminescence, 24 h; Potency, µM (highest dose often 57.5 µM), inactives show at the top dose activity change, negative = viability loss, most hits filed as cytotoxic; 690 compounds, 7% hits; also: potency is read from the fitted curve at half-maximal effect; % is scaled to controls: 0 for no effect and ±100 for the full control effect
PMP22 txn cnf – confirmation of modulators of PMP22 gene transcription in S16 cells; 690 compounds, 22% hits; shares compounds with PMP22 txn prim; AID 1508646; Potency, µM (doses to about 57.5 µM), inactives show at the top dose activity change, negative = inhibition, hits mostly inhibitors; S16 Schwann cells Pmp22-F2sN, dual luciferase, 24 h; active = clear falling dose curves in both reporters; inconclusive = both reporters move, but less clearly or upward; inactive = either reporter flat; the % is the FLuc reporter signal; also: potency is read from the fitted curve at half-maximal effect
PMP22 prot conf – rat PMP22 protein level modulation, confirmatory | shares compounds with PMP22 txn prim | S16 Schwann cells Pmp22-HiBiT, luminescence, 48 h | Potency, µM (titrated, usually from 27.9 µM), inactives show at the top dose activity change, negative = inhibition, actives largely listed as inhibitors | 95 tested, under 10 active | AID 1508647
Target sequence (P25094 whole entry, looked up): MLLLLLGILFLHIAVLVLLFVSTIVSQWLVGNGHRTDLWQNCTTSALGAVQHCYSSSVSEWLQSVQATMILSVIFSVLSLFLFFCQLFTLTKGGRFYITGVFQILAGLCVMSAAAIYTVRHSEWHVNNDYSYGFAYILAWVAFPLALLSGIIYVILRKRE
Active calls of the source: *; i = inactive; u = inconclusive; x = not tested or not shown. Unless noted, calls follow the shape of the dose curve; as a rule, active = well fitted curve in the direction sought with a large enough effect; inconclusive = small, poorly fitted or top-dose-only effect, or another doubt; inactive = no such curve, though single readings can be large; an effect the other way counts as inactive or inconclusive.

SMILES | S16 viability | PMP22 txn prim | p53null 39C tox | OvCa metastasis | pS6 MEF inh | p53null 32C kill | NLuc sat counter | NLuc Km ctr | FLuc counter | S16 viab conf | PMP22 txn cnf | others
COc1cc(C(=O)NCC(c2ccco2)S(=O)(=O)c2cccs2)cc(OC)c1OC (configuration not stated) | u | -5.7% | 7.8% | -17.8% | 0.9% | 7.2% | x | x | x | x | x
CC(=O)N1c2ccc(S(=O)(=O)NCC3CCC(C(=O)Nc4cc(C)ccc4C)CC3)cc2CC1C (configuration not stated) | u | u | -8.1% | -21.9% | -20.3% | 0.9% | -15.5% | 2.3% | 4.0% | -24.3% | -47.2%
N=C1SC(=Cc2ccc(-c3ccc4c(c3)C(=O)NC4=O)o2)C(=O)N1c1ccc(Br)cc1 | x | x | x | -17.1% | x | x | x | x | x | x | x
CC1COC2(CCN(c3nc(=O)c4cc(C(F)(F)F)cc([N+](=O)[O-])c4s3)CC2)O1 (configuration not stated) | x | x | x | -4.6% | x | x | x | x | x | x | x
O=C(C=Cc1ccc(CN(CCO)CCc2c[nH]c3ccccc23)cc1)NO | x | x | x | -1.7% | x | x | x | x | x | x | x
CC1=Nc2cc(C(=O)NC3CCCCC3)ccc2Sc2ccc(Cl)cc21 | -5.9% | 6.05µM* | 19.2% | -5.3% | u | 39.9% | -4.2% | 0.4% | 2.4% | -4.9% | 8.68µM*
COc1ccc(C2=N[C@H](c3ccc(Cl)cc3)[C@H](c3ccc(Cl)cc3)N2C(=O)N2CCNC(=O)C2)c(OC(C)C)c1 | x | x | x | 24.8% | x | x | x | x | x | x | x
O=C(Nc1cccc(Br)c1)c1cc(-c2ccc3c(c2)OCCO3)on1 | 5.3% | -10.8% | u | -7.2% | -3.3% | u | x | x | x | x | x
CCc1ccc(-n2nnc(-c3nc(-c4ccc(C)cc4)no3)c2N)cc1 | -2.7% | -2.7% | -16.6% | i | -10.6% | 2.8% | x | x | x | x | x
COc1ccc(C(=O)Nc2cc3cc(Cl)ccc3oc2=O)cc1OC | 0.7% | -18.1% | -9.8% | -16.2% | 0.2% | 18.4% | x | x | x | x | x
NS(=O)(=O)OC[C@@H]1C[C@@H](n2ccc3c(N[C@H]4CCc5ccccc54)ncnc32)C[C@H]1O | x | x | x | -6.5% | x | x | x | x | x | x | x
COc1ccccc1-c1cc(C(F)(F)F)nc(S(=O)(=O)CCCC(=O)Nc2ccccc2F)n1 | u | 8.91µM* | u | u | 16.5µM* | u | u | u | -1.3% | u | 6.9µM* | PMP22 prot conf=36.0%
COCCCNC(=O)c1ccc(Cn2c(=O)c3ccccc3n(Cc3ccc(Cl)cc3)c2=O)cc1 | u | 11.3µM* | -8.6% | i | 6.4% | 19.1% | u | u | 1.3% | -23.7% | -41.4%
CCCC1=Nc2cc(C(=O)NC3CCCCC3)ccc2Sc2ccc(C)cc21 | -34.2% | 0.897µM* | 11.6% | -7.5% | -2.5% | 13.2% | -9.7% | 3.0% | -8.2% | 0.9% | 2.89µM* | PMP22 prot conf=u
CCN1C(=O)C(O)(c2c[nH]c3ccccc23)c2cc(Br)ccc21 (configuration not stated) | -5.5% | u | -26.9% | 2.1% | 7.5% | 22.3% | x | x | x | x | x
COc1ccc(-c2oc3c(CC=C(C)C)c(O)cc(O)c3c(=O)c2O)cc1 | x | x | x | 5.5% | x | x | x | x | x | x | x
CCN(CC)CCCNC(=O)c1ccc2c(c1)sc1nc(-c3ccc(C)cc3)cn12 | u | 10µM* | 0.7% | u | 5.5% | 4.1% | u | u | 15.3µM* | 15.3µM* | 14.5µM*
CCCCN(CC)C(=O)CSc1nc2n[nH]c(C)c2c(=N)n1-c1ccc(CC)cc1 | u | 16.8µM* | 10.2% | i | 0.1% | u | u | u | 1.8% | 13.7% | u
Fc1ccccc1Cc1cn2cc(-c3ccc(Cl)cc3)nc2s1 | 14.1% | -9.8% | u | i | -0.3% | u | x | x | x | x | x
Cc1ccc(OCCSc2nc3ccc(NC(=O)c4ccc5c(c4)OCO5)cc3s2)cc1 | -0.4% | 13.5µM* | -2.9% | 6.4% | -3.6% | -11.1% | -2.8% | 0.9% | -1.9% | u | u
O=C(NCc1ccccc1Cl)C1CCN(S(=O)(=O)c2ccc3c(c2)CCCN3C(=O)C2CCC2)CC1 | u | 8.53µM* | -13.9% | -12.3% | -3.2% | 0.1% | -15.2% | 4.5% | -3.2% | -15.1% | -19.7%
CCCC1=Nc2cc(C(=O)NC3CCCC3)ccc2Sc2ccc(C)cc21 | 1.8% | 3.65µM* | u | -7.7% | -9.9% | 23.8% | -7.7% | -1.1% | 8.5% | -2.4% | 4.44µM*
CCCCNC(=O)c1cnn2c(C)c(Cc3c(C)cc(C)cc3C)c(C)nc12 | -25.1% | u | 22.5% | -2.2% | 1.1% | u | x | x | x | x | x
Cc1ccc(C)c(NC(=O)CSc2c3c(nc4ccc(Cl)cc24)CCCC3)c1 | 1.2% | 15µM* | -20.1% | 3.0% | 2.1% | 0.8% | -20.3% | -6.9% | 4.7% | 0.1% | u

Assay outcomes deposited in PubChem BioAssay by National Center for Advancing Translational Sciences (NCATS).
